57 compounds from PubChem BioAssay AID588689 (Southern Research Specialized Biocontainment Screening …, 2011) can be followed below.

About 1,000 (0.29%) of roughly 340,000 compounds were called active. Cut-off read from the data, not from the text of the source: inconclusive = inhibition above about 29% without an active follow-up result; inactive = below that. The list is a sample of the results. Results with a measured potency or affinity are listed apart.

The target of the assay is Genome polyprotein (Dengue virus type 2 (strain 16681-PDK53)) (UniProt P29991). Description: Dengue-2 NS5 methyltransferase inhibitors, primary screen, biochemical, confirmation dose response (AID 588689). The following applies: Dengue-2 NS5 methyltransferase capping enzyme assay, at 25 µM, stronger effect = higher value.
Genome polyprotein (Dengue virus type 2 (strain 16681-PDK53)), sequence (P29991 whole entry, looked up): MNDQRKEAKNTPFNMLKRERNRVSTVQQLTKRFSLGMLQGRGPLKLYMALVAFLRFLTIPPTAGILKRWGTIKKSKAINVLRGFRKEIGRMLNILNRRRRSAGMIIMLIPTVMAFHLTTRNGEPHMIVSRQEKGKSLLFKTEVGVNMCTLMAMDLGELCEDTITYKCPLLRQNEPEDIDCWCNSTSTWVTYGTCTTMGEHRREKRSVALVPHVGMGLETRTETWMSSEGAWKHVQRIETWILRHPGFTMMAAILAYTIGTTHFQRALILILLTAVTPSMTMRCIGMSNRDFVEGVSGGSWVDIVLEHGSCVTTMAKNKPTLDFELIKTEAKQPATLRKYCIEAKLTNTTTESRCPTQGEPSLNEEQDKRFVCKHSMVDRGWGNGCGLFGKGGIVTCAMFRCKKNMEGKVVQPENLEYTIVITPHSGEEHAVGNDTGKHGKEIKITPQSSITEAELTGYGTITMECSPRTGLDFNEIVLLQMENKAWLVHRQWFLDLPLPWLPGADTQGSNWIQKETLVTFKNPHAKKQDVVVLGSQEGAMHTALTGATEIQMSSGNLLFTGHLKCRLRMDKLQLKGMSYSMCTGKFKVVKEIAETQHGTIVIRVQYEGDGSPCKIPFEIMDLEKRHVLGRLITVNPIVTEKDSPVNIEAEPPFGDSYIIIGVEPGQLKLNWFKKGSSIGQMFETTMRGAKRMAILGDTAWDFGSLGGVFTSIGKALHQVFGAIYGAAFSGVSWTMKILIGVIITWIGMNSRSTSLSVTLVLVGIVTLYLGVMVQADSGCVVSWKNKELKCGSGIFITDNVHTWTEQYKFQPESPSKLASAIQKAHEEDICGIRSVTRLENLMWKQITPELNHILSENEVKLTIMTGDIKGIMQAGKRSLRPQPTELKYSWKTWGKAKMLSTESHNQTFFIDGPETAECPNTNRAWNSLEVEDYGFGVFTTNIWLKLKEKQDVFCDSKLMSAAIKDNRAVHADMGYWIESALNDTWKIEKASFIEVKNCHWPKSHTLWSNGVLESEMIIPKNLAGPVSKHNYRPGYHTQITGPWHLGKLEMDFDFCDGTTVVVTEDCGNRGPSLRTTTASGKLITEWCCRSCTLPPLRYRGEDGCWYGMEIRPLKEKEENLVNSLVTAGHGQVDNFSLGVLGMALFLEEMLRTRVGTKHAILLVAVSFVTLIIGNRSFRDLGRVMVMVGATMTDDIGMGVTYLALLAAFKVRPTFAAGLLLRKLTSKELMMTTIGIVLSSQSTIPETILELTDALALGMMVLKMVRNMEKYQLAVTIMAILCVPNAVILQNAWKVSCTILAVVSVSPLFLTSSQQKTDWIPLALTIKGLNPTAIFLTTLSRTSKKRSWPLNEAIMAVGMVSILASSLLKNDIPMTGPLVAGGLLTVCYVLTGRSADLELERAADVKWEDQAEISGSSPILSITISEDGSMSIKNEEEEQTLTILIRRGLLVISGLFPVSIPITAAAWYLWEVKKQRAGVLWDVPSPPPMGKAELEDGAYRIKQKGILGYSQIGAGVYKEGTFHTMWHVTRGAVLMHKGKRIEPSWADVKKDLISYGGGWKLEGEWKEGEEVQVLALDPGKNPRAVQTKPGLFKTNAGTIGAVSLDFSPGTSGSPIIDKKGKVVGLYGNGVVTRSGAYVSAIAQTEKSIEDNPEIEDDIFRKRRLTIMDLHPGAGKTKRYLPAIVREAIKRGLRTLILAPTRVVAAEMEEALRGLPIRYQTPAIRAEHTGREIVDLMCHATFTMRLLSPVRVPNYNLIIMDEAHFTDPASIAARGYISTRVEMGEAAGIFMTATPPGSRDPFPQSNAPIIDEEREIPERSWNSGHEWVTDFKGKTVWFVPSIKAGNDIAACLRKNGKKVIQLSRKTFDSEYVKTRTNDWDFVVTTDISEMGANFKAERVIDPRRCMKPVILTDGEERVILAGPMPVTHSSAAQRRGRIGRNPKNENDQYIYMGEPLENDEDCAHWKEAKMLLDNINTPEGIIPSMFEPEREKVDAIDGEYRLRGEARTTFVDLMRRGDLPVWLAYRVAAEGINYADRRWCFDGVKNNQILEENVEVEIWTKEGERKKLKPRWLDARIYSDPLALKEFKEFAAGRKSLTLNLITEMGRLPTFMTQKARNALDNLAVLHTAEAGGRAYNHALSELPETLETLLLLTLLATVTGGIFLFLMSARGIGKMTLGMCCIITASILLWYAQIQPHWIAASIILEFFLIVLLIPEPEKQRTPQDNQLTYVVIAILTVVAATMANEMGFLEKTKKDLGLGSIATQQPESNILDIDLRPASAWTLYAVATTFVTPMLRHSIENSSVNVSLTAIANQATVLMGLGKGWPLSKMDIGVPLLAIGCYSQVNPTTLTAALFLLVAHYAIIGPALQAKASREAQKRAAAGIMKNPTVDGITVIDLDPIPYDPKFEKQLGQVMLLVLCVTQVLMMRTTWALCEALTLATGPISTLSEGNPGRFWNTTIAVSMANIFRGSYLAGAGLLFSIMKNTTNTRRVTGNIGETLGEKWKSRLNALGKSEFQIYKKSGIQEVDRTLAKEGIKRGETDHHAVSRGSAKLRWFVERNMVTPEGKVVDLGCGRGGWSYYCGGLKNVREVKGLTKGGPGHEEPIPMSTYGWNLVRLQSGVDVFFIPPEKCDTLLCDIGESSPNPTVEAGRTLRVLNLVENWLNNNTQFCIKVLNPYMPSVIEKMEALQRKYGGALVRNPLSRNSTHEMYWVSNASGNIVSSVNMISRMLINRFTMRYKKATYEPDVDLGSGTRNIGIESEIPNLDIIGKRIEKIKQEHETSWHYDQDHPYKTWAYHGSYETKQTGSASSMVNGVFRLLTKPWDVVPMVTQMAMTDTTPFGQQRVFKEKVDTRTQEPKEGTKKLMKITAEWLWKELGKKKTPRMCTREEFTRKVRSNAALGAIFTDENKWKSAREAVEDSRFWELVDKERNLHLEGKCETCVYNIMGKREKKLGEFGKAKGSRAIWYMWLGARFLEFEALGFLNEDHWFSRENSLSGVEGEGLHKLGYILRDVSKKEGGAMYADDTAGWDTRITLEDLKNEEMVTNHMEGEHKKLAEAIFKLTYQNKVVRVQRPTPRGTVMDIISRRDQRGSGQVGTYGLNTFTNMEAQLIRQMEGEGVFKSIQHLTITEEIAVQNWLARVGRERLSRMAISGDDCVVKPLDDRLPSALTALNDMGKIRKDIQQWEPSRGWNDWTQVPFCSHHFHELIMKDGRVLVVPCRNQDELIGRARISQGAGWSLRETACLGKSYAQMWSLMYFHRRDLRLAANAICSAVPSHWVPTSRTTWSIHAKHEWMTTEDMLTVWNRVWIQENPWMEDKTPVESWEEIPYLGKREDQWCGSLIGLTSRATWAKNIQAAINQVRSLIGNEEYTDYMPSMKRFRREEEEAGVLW

As for `Cc1cc(Br)ccc1NC(=O)CN(C)C(=O)C1CCN(C(=O)c2ccc(Cl)cc2)CC1`, the inhibition was -3.75% (inactive). The same measure, in the same setting: in the case of `O=C1OC(c2ccccc2)c2ccc3ccccc3c21` (stereo not drawn) it was -10.9% (inactive); in that of `CCOc1ccc2c(C)c(Cl)c(=O)oc2c1`, -0.69% (inactive); in that of `OCCN1CCN(c2cc(-c3ccccc3)c3ccccc3n2)CC1`, -4.36% (inactive). With `Cc1ccc(NC(=O)COC(=O)c2c(C)nn(-c3ccccc3)c2C)cc1`, the inhibition is 7.29% (inactive). The same measure, in the same setting: in the case of `CC(=O)NN1C(=O)/C(=C\c2ccccc2)SC1=S` it was -3.17% (inactive); in that of `Cc1ccc(/C=C2\SC(=S)N(CCC(=O)NNS(=O)(=O)c3ccc(C)cc3)C2=O)cc1`, -5.09% (inactive); in that of `C=CCOc1ccc(/C=C2\SC(=S)N(N3CCOCC3)C2=O)cc1`, -7.66% (inactive). On the same count and under the same terms, in the case of `COc1cccc(-n2nnnc2SCC(=O)NCc2ccco2)c1` it was -6.77% (inactive); in that of `O=C(NCCc1c[nH]c2ccccc12)c1ccco1`, -0.82% (inactive); in that of `O=C(CNC(=O)C(c1ccccc1)c1ccccc1)N/N=C\c1ccc(C(=O)O)cc1`, 0% (inactive).

With `Cc1ccc(S(=O)(=O)N2CCN(S(=O)(=O)N3CCOCC3)CC2)cc1C`, the inhibition was 2.05% (inactive).

As for `O=C(CCN1CCN(c2ccccc2)CC1)N/N=C/c1ccccc1O`, the inhibition was -10.4% (inactive).

Regarding `O=C(CCc1ccc(S(=O)(=O)N2CCOCC2)cc1)N/N=C/c1cccc(O)c1`, the inhibition was -1.28% (inactive). Consider `CCn1c(C)nc2cc(C(=O)N/N=C/c3cccc(OC)c3O)ccc21`, for which the inhibition was -3.68% (inactive). Same read-out and setting: in the case of `CCn1c(C)nc2cc(C(=O)N/N=C/c3cccc(O)c3O)ccc21` it was -0.82% (inactive); in that of `COc1ccc(/C=N/NC(=O)CCN2CCN(c3ccccc3)CC2)c(OC)c1OC`, -0.66% (inactive); in that of `COc1ccc(/C=N/NC(=O)c2cc(C)n(-c3ccccc3)c2C)cc1OC`, -10.9% (inactive).

`Cc1cc(/C=N/NC(=O)c2ccccc2F)c(C)n1-c1ccccc1`: the inhibition was -8.18% (inactive). Same read-out and setting: in the case of `O=C(CCc1ccc(S(=O)(=O)N2CCOCC2)cc1)N/N=C/c1ccc(F)cc1F` it was -6.07% (inactive); in that of `CCOC(=O)CN1C(=O)N[C@@H](c2cccs2)C(C(=O)OC)=C1C`, -0.8% (inactive); in that of `Cn1ccnc1C(=O)c1cc(SCC(=O)NC2CC2)nc2ccccc12`, 0.73% (inactive). On the same count and under the same terms, in the case of `O=C(NCc1nnnn1-c1ccc(F)cc1)c1cc2ccccc2o1` it was 9.89% (inactive).

`CCCCCCCCN1[C@@H](CC(=O)OCC)c2cc(C(F)(F)F)ccc2S1(=O)=O`: the inhibition is -6.14% (inactive). Turning to `CC(C)COc1cccc(C(=O)N(C)CC(=O)Nc2cccc3ccccc23)c1`, the inhibition was -6.94% (inactive). On to `Cc1cccc(CC(=O)Nc2ccon2)c1`, for which the inhibition was -7.18% (inactive). Further, where the note is “measured here: pilot screen replicate inhibition”, the inhibition was 1.51%. Regarding `COc1cc(/C=N/Nc2ccc([N+](=O)[O-])cc2S(=O)(=O)N2CCOCC2)cc(OC)c1OC`, the inhibition was -2.58% (inactive). Turning to `O=[N+]([O-])c1ccc(N/N=C/c2cccc(O)c2O)c(S(=O)(=O)N2CCOCC2)c1`, the inhibition was 6.18% (inactive). For the compound `NS(=O)(=O)c1ccc(N/N=C/c2ccc(O)cc2O)c([N+](=O)[O-])c1`, the inhibition was 27.2% (inactive). Consider `NS(=O)(=O)c1ccc(N/N=C/c2ccccc2C(=O)O)c([N+](=O)[O-])c1`, for which the inhibition is 4.52% (inactive). Still for that read-out and setting: in the case of `Cc1c(OCC(=O)N2CCC(C(N)=O)CC2)ccc2c3c(c(=O)oc12)CCCC3` it was -4.35% (inactive). Still for that read-out and setting: in the case of `CCOCCCNC(=O)CCc1nnc2n(CCC(C)C)c(=O)c3ccccc3n12` it was -4.57% (inactive). On the same count and under the same terms, in the case of `CCOc1cc(NC(=S)NCCCN2CCOCC2)c(OCC)cc1NC(=O)C1CCCCC1` it was -10.9% (inactive).

As to `CC(=O)Nc1ccc2c(c1)CCc1ccccc1-2`, the inhibition is -9.7% (inactive). On the same count and under the same terms, in the case of `O=C(O)CCCc1ccc2c(c1)CCc1ccccc1-2` it was -0.8% (inactive); in that of `CCN(CC(=O)NCc1cccs1)S(=O)(=O)c1ccccc1Cl`, 0% (inactive). The same measure, in the same setting: in the case of `O=C(NCc1ccncc1)C(=O)NCC1OCCN1S(=O)(=O)c1ccc(F)cc1` (stereo not drawn) it was -3.87% (inactive); in that of `CCC(COC(C)=O)Nc1nc2c([nH]1)c(=O)n(C)c(=O)n2C` (stereo not drawn), 9.2% (inactive); in that of `COC(=O)C1=C(C(=O)OC)C(c2cc([N+](=O)[O-])ccc2O)c2sc(=O)[nH]c2S1` (stereo not drawn), -1.58% (inactive). Same read-out and setting: in the case of `COC(=O)c1cc(OC)nc2ccc(Br)cc12` it was 4.64% (inactive). With `COC(=O)c1sc2ccccc2c1N`, the inhibition is -9.74% (inactive). Same read-out and setting: in the case of `COC(=O)C1=C(C(=O)OC)C(c2ccc(OC)c(OC)c2)c2sc(=O)[nH]c2S1` (stereo not drawn) it was 18% (inactive); in that of `Cc1ccnc(NC(=O)C2CCCN(c3ncnc4c3nc3n4CCCCC3)C2)c1` (stereo not drawn), 0.45% (inactive).

In the case of `COc1ccc(/C=N/N=C2/NC(=O)C(CC(=O)O)S2)cc1OCc1ccccc1Cl` (stereo not drawn), the inhibition was 17.8% (inactive). `CCOc1cc(/C=N/NC(=O)CSc2nnc(C)s2)ccc1OCc1ccccc1Cl`: the inhibition was 8.09% (inactive).

For `CCOc1cc(/C=N/N=C2/NC(=O)C(CC(=O)O)S2)ccc1OCc1ccc(Cl)cc1Cl` (stereo not drawn), the inhibition was 25.1% (inactive). On the same count and under the same terms, in the case of `COc1cc(/C=N/N=C2/NC(=O)C(CC(=O)O)S2)ccc1OCc1ccc(Cl)cc1` (stereo not drawn) it was 16.7% (inactive); in that of `COc1ccc(/C=N/N=C2/NC(=O)C(CC(=O)O)S2)cc1OCc1ccc(Cl)cc1` (stereo not drawn), 13.3% (inactive); in that of `COc1cc(/C=N/NC(=O)CC2(C)OCCCO2)ccc1OCc1ccc(Cl)cc1Cl`, -4.47% (inactive). The same measure, in the same setting: in the case of `O=C1CCc2nc3ccccc3c(=O)n2N1` it was -1.38% (inactive); in that of `COc1cccc(C(CNc2ccc(S(=O)(=O)N3CCN(C)CC3)cc2[N+](=O)[O-])N(C)C)c1` (stereo not drawn), 2.89% (inactive); in that of `Cc1onc(-c2c(F)cccc2Cl)c1C(=O)NNC(=O)C1CCN(Cc2cccc(F)c2)CC1`, -7.02% (inactive). Turning to `COc1ccc(S(=O)(=O)NNC(=O)c2cccs2)cc1`, the inhibition was -2.33% (inactive). With `O=c1[nH]c2ccccc2c(O)c1-c1ccccc1[N+](=O)[O-]`, the inhibition is -7.29% (inactive). The same measure, in the same setting: in the case of `COc1cc(C(=O)Nc2c(C(=O)O)[nH]c3ccccc23)cc(OC)c1OC` it was -6.62% (inactive).

Consider `COc1ccc(S(=O)(=O)Nc2c(C(=O)O)[nH]c3ccccc23)cc1OC`, for which the inhibition was 1.6% (inactive). Same read-out and setting: in the case of `O=C(O)c1[nH]c2ccc([N+](=O)[O-])cc2c1-c1ccccc1` it was 10.3% (inactive).
